From PubChem BioAssay (NCATS) come the findings set out here.

Unmarked numbers belong to inactive results. Inconclusive results are not listed. The source made the active and inactive calls. Unless noted, the call rests on the fitted dose curve; in most records, active means well fitted curve in the direction sought with a large enough effect; inconclusive means small, poorly fitted or top-dose-only effect, or another doubt; inactive means no such curve, though single readings can be large; an effect the other way counts as inactive or inconclusive.

The subject of experiment [1] is HIV-1 nucleocapsid protein NCp7 (binding to TG oligonucleotide). Description: HIV Nucleocapsid (AID 346; call rule not given here;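 further: potency means the concentration at half of the fitted maximal effect; potency is for inhibitors that block NC binding and lower polarization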). Conditions: HIV-1 NC / fluorescein-TGTGTGTG probe, fluorescence polarization. In short, it runs like this:
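10 nM TG4xF probe with 100 nM nucleocapsid protein in high-salt Hepes pH 7.5 (250mM NaCl) containing 1uM ZnCl2 and reducing agents. Compound inhibition of binding was read as fluorescein polarization after 1 hr at room temperature.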
For orientation: Polarisation of emitted light reports the rotation of a fluorescent probe.

The nature of experiment [2]: qHTS Assay for Identification of Small Molecule Inducers of Hypoxia Response (AID 2120; active means well fitted curve in the direction sought with a large enough effect in the signal ratio, with a control signal flat, not every such curve was filed as active; the % refers to the signal ratio; further: potency means the concentration at half of the fitted maximal effect; on activation: 0% is about no effect). To be noted: hypoxia response reporter cells, beta-lactamase ratio readout; series mostly up to 104 µM. The essentials: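 HRE-bla ME-180, 2500 cells/well, 0.5% dialyzed FBS medium; cpd titration, 17 h 37 degrees C; CCF4 2.5 h RT; Ex 405, Em 460/530 ratio -> %Activity, AC50.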
A general note: In qHTS, concentration-response curves come from the screen itself.

Experiment [3] is described as follows: qHTS assay for environmental chemicals that activate the Aryl hydrocarbon Receptor (AhR) signaling pathway (AID 651777). Further: nearly all actives have a fitted effect of over 15% in size. Further: potency means the concentration at half of the fitted maximal effect. On activation: % of control where 0% means no effect. To be noted: 1A2-DRE human hepatoma cells, luciferase, 24 h; activation: active compounds read high. In short, it runs like this: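 Concentration–response screening used 1,200 1A2-DRE cells per well, 24 hr compound exposure (37 C, 5% CO2), and One-Glo luminescence as the AhR-driven CYP1A2 reporter signal.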

Experiment [4] in a line: Cellular Toxicity (caspase-3) HUV-EC-C (AID 656). To be noted: HUV-EC-C cells, caspase-3 activation (apoptosis), vehicle = 0, 100 µM tamoxifen = 100%; series mostly up to 92.2 µM. In short, it runs like this:
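Luminescent Caspase-Glo 3/7 readout after 16 h, 37 °C compound exposure of HUV-EC-C endothelial cells, 1000 per well, complete medium. AC50 derived by Hill fitting, with DMSO as baseline and 100 uM tamoxifen as full activation.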

Experiment [5] can be described thus: Cellular Toxicity (caspase-3) MRC-5 (AID 659). Conditions: MRC-5 cells, luminescence, normalized: DMSO 0%, 10 µM staurosporine 100%; series mostly up to 91.7 µM. In short, it runs like this:
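Luminescent Caspase-Glo 3/7 read-out (1 h, room temperature) after a 16 h, 37 °C compound exposure of MRC-5 lung fibroblasts at 1500 cells/well. Concentration-response AC50 from Hill equation; 0% DMSO, 100% 10 uM staurosporine.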

Experiment [6] is described as follows: Cellular Toxicity (caspase-3) Mesangial (AID 660).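 Further: combined caspase 3 and 7 activity read by Caspase-Glo luminescence; cells exposed to compound for 16 h before the caspase read.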 To be noted: mesangial cells, normalized: DMSO 0%, 100 µM tamoxifen 100%; series mostly up to 91.7 µM. The essentials:
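AC50 values come from Hill-equation fits of caspase 3/7 activation, measured as Caspase-Glo luminescence in human glomerular mesangial cells exposed to compound for 16 h at 37 °C; 100% set by 100 uM tamoxifen.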

A short description of experiment [7]: Cellular Toxicity (caspase-3) SK-N-SH (AID 661). To be noted: SK-N-SH caspase-3 activation, qHTS; series mostly up to 91.7 µM. The essentials:
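Apoptosis readout in SK-N-SH neuroblastoma: Caspase-Glo 3/7 luminescence following 16 hr treatment in complete culture medium. Normalization used DMSO and 10 uM staurosporine controls.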

Experiment [8] in a line: Cellular Toxicity (caspase-3) Hek293 (AID 664).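 Further: cells exposed to compound for 16 h at 37 °C before readout.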 Conditions: HEK293 caspase-3 activation, DMSO = 0%, 100 µM tamoxifen = 100%; at 92.2 µM (top of the series). The essentials:
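Apoptosis readout: Caspase-Glo 3/7 signal in human HEK293 cells following 16-hour compound incubation. Responses scaled between DMSO baseline and 100 uM tamoxifen.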

Experiment [9] can be described thus: Cellular Toxicity (caspase-3) NIH 3T3 (AID 666).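 Further: 0% = DMSO basal and 100% = 100 µM tamoxifen stimulation.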 Conditions: NIH 3T3 caspase-3 activation, apoptosis/toxicity; series mostly up to 92.2 µM. In short, it runs like this: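 Activity: caspase-3/7 induction, NIH 3T3 cells, 16 hr treatment at 37°C, luminescent Caspase-Glo detection; AC50 via Hill equation.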
The target of experiment [10] is Cytochrome P450 3A4 (Homo sapiens) (UniProt P08684). Description: qHTS Assay for Inhibitors and Substrates of Cytochrome P450 3A4 (AID 884). Further: on the % scale 0 is the no-effect control and ±100 the full control effect; nearly all actives have a fitted effect of over 50% in size. Conditions: recombinant CYP3A4, Luciferin-PPXE luminescence; series mostly up to 57.1 µM. The essentials:
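Luminescent readout of luciferin produced by CYP3A4 (20 nM) dealkylation of Luciferin-PPXE, 25 uM (its KM). NADPH-driven reaction ran 60 min at RT after 10 min compound preincubation; data scaled to 57 uM ketoconazole as 100% inhibition.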

Experiment [11] is described as follows: MultiTox-Fluor Cytotoxicity Assay - LYMP1-001 - Dead Cells (AID 946).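 Further: 0% = DMSO and 100% = tetraoctylammonium bromide.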 To be noted: LYMP1-001 lymphoblastoid cells, dead-cell protease fluorescence; series mostly up to 92.2 µM. In short, it runs like this: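 In this qHTS, 15 uM tetraoctylammonium bromide defined 100% and DMSO defined basal activity. Lymphoblastoid cells (LYMP1-001, 2500 per well) received compound for 16 hr at 37 C before a fluorogenic dead-cell substrate readout at 485/520 nm.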

Experiment [12] is described as follows: Cell Viability - LYMP1-002 - Assay at 16 hr (AID 948).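 Further: 0% = DMSO alone and full effect = 92 µM tetraoctylammonium bromide.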 To be noted: LYMP1-002 lymphoblastoid cell viability; series mostly up to 92.2 µM. The essentials: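 ATP luminescence (CellTiter-Glo) was measured after 16 hr compound exposure at 37 C of 2500 lymphoblastoid LYMP1-002 cells per well. Concentration-response curves were fitted with the Hill equation to give AC50.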

Experiment [13] can be described thus: MultiTox-Fluor Cytotoxicity Assay - LYMP1-003 - Live Cells (AID 962).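 Further: 0% = DMSO only and full loss = 92 µM tetraoctylammonium bromide; cytotoxic hits lower the live-cell protease signal.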 Conditions: LYMP1-003 lymphoblastoid cells, MultiTox-Fluor live-cell protease fluorescence; series mostly up to 92.2 µM. In short, it runs like this: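 Human lymphoblastoid line LYMP1-003 in complete culture medium, treated 16 hr with titrated compounds. Viable cells quantified via cell-permeant GF-AFC substrate fluorescence; AC50 derived by Hill fitting.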

Experiment [14] in a line: Cell Viability - LYMP2-003 (AID 965).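 Further: potency means the concentration at half of the fitted maximal effect; cells exposed to compounds for 24 h before reading; nearly all actives have a fitted effect of over 50% in size.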 Conditions: LYMP2-003 lymphoblastoid cell viability; series mostly up to 92.2 µM. In short, it runs like this:
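CellTiter-Glo luminescence quantified ATP loss after 24 h compound treatment of LYMP2-003 lymphoblastoid cells at 37 C. Titration series were fitted with the standard Hill equation to give AC50.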

Experiment [15] is described as follows: Cell Viability - LYMP2-026 (AID 989). Further: potency means the concentration at half of the fitted maximal effect; nearly all actives have a fitted effect of over 50% in size. To be noted: LYMP2-026 lymphoblastoid cell viability, qHTS; series mostly up to 92.2 µM. In short, it runs like this: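 Acute toxicity screen in complete culture medium, with 24 hr compound exposure at 37 C. Viability read as cellular ATP via luciferase reaction, with tetraoctylammonium bromide (6.4pM to 92 uM) as positive control.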

Experiment [16] is described as follows: Cell Viability - LYMP1-002 - Assay at 40 hr (AID 994).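 Further: 0% = DMSO only and full inhibition = 92 µM tetraoctylammonium bromide; nearly all actives have a fitted effect of over 60% in size.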 Conditions: LYMP1-002 lymphoblastoid cell viability; series mostly up to 92.2 µM. The essentials: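 Concentration-dependent ATP loss after 40 hr treatment at 37 C defined toxicity; AC50 values were obtained by fitting the standard Hill equation.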
The target of experiment [17] is Peroxisome proliferator-activated receptor alpha (Homo sapiens) (UniProt Q07869). Description: qHTS assay for small molecule agonists of the peroxisome proliferator-activated receptor alpha (PPARalpha) signaling pathway (AID 651778). Further: % of control where 0% means no effect. To be noted: PathHunter PPARalpha complementation, chemiluminescence, 6 h; active compounds read high. In short, it runs like this:
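Chemiluminescence from complemented enzyme reported PPARalpha activation in cells after 6 hr of compound treatment at 37 C. The detection reagent was incubated for 60 min at room temperature, and compounds were scored as agonists.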

Experiment [18] is described as follows: qHTS assay for small molecule agonists of the antioxidant response element (ARE) signaling pathway measured by Nrf2-dependant transcriptional activity - cell viability counter screen (AID 720653; active means well fitted curve in the direction sought with a large enough effect in the repeat runs; an effect the other way counts as inactive or inconclusive; further: on the % scale 0 is the no-effect control and ±100 the full control effect). Conditions: ARE-bla HepG2 viability, CellTiter-Glo ATP luminescence, 16 h; active compounds read low. The essentials: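 Cytotoxicity counter screen: intracellular ATP quantified by CellTiter-Glo luminescence in the same ARE-bla HepG2 plates, after 16 h compound exposure and a 2 h beta-lactamase substrate step.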

Experiment [19] can be described thus: qHTS assay for cell viability of the p53RE-bla HCT-116 cell line (AID 743292). Further: on the % scale 0 is the no-effect control and ±100 the full control effect; nearly all actives have a fitted effect of over 55% in size. To be noted: p53RE-bla HCT-116 viability, ATP luminescence, 16 h; series mostly up to 95 µM. In short, it runs like this:
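Compound-exposed HCT-116 (p53RE-bla) cells, 4,000 per well, were kept 16 h at 37 C following a 5 h preincubation. Cell number was estimated from total ATP by CellTiter-Glo luminescence read after 30 min at room temperature.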

Peroxisome proliferator-activated receptor alpha (Homo sapiens), sequence (Q07869 whole entry, looked up): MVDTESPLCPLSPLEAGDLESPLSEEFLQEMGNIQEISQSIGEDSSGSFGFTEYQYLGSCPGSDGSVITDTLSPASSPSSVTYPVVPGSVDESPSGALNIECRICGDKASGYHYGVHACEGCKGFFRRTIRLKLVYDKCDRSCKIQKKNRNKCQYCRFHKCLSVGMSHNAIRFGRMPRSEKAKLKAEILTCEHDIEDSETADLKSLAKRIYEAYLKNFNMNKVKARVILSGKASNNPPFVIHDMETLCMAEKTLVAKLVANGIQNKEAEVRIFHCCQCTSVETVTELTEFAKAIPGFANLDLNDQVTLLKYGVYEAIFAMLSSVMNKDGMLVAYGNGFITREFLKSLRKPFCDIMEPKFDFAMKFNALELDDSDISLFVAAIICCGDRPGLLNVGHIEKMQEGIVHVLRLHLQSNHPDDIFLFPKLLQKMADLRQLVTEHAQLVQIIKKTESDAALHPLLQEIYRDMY
Cytochrome P450 3A4 (Homo sapiens), sequence (P08684 whole entry, looked up): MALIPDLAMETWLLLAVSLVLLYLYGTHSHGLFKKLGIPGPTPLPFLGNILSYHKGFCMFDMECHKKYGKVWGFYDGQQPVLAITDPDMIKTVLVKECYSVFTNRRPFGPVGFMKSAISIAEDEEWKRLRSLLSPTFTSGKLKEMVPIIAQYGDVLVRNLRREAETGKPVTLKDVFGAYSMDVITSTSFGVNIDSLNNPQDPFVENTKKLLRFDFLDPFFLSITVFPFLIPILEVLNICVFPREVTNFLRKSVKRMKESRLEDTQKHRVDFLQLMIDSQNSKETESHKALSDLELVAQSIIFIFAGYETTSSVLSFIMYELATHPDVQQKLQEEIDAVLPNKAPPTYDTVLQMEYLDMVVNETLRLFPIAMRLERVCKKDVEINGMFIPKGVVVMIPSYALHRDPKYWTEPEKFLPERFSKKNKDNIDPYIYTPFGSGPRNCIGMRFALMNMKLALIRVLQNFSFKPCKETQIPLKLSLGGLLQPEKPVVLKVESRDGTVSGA

`Cc1cnc(CNc2ncnc3ccc(-c4cccc(C#N)c4)cc23)cn1`: in [1], the Potency is above 20 µM.
`COc1ccccc1-c1nc(NCCN2CCOCC2)c2ccccc2n1`: the Potency in experiment [1] was above 20 µM.
For `c1ccc2c(c1)ccc1cc3c(ccc4ccccc43)cc12`, the Potency is 44.7 µM (active) in experiment [2] and 2.82 µM (active) in experiment [3].
For the compound `COc1cccc(Nc2ncc3ncc(=O)n(Cc4ccc(F)cc4)c3n2)c1`, the Potency in experiment [1] was above 20 µM.
Same read-out and setting: the figure for `CCNc1ncc2nc(-c3cccs3)c(=O)n(Cc3cccs3)c2n1` is above 20 µM.
With `c1ccc2c(c1)-c1cccc3c1c-2cc1ccccc13`, the Potency in experiment [2] is 44.7 µM (active); in [3], 10 µM (active).
Turning to `CC(=O)N1CCC2(CCCN(Cc3nccs3)C2)CC1`, the Potency in [1] was above 20 µM.
As for `N#C/C=C/C#N`, the compound was classed as inactive in experiment [4], in experiment [5], in experiment [6], in [11], in experiment [12] and in experiment [13]. For the same compound, the Potency result in experiment [7], in experiment [9], in experiment [10], in [16], in experiment [2] and in experiment [19] was “inactive” throughout. Also, the caspase-3 activation in experiment [8] is -2.32%. In addition, the Potency in experiment [14] is 20 µM (active); in experiment [15], 39.8 µM (active). Moreover, the activation in [3] is 5.04%. The results for the max response in experiment [17] and in experiment [18] were -6.4% and -28.1%, respectively.
With `O=S(=O)(c1ccccc1)N1CCC2(CC1)CN(c1ccccc1)C2`, in experiment [1], the Potency was above 20 µM.
On the same count and under the same terms, then `N#Cc1cccc(NC(=O)N2CCCC3(CCN(C(=O)c4ccncc4)CC3)C2)c1`, with above 20 µM; and `CS(=O)(=O)N1CCC[C@@]2(CCN(C(=O)Nc3ccccc3)C2)C1`, with above 20 µM; and `COc1ccc2[nH]cc(CCNc3ccnc(-c4cccnc4)n3)c2c1`, with above 20 µM.
For the compound `CN1CCN(c2ncc3nc(-c4cccc(C#N)c4)c(=O)n(C[C@H]4CCCO4)c3n2)CC1`, the Potency in experiment [1] was above 20 µM.
Turning to `[C-]1=CC=CC1.[C-]1=CC=CC1.[Cl-].[Cl-].[Ti+4]`, the result in experiment [4], in experiment [5], in experiment [6] and in experiment [11] was inactive. Further, the Potency entry in [7], in [9], in [10], in experiment [2] and in experiment [19] was “inactive” in each case. Besides, the caspase-3 activation in experiment [8] is 3.8%. In experiment [3], the activation is 0.145%. Besides, the max response was 0.688% in experiment [17] and -7.58% in experiment [18].
